# Experimental data published in the supplement of paper PMC6555819.
# Columns and labels:
# Assay in all cases: PBM binding z-score (relative to random genomic background probes); higher = stronger binding; sequences stand for … in GC…GCGATTGACAGCGTAGAATGAAGG
# [1] = test system: FXR:RXRa (NR concentration 270 nM, RXRa partner concentration 90 nM)
# Outline: (§1)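 Custom Agilent 4×180K protein-binding microarrays carried double-stranded probes, each with a 34-nt variable region. These regions held direct-repeat seeds, single-nucleotide variants, half-site ablations and random human genomic background sequences. Ligand-free nuclear receptor dimers were incubated on the arrays for 1 h, antibodies against each partner (one per run) detected binding, and scanned fluorescence was regression-normalized. Binding z-scores take the random background probes as reference.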
# [2] = test system: LXRa:RXRa (NR concentration 270 nM, RXRa partner concentration 90 nM)
# Outline: as §1
# [3] = test system: LXRa homodimer (NR concentration 270 nM)
# Outline: as §1
# [4] = test system: LXRb:RXRa (NR concentration 270 nM, RXRa partner concentration 90 nM)
# Outline: as §1
# [5] = test system: LXRb homodimer (NR concentration 270 nM)
# Outline: as §1
# [6] = test system: PPARa:RXRa (NR concentration 270 nM, RXRa partner concentration 90 nM)
# Outline: as §1
# [7] = test system: PPARg:RXRa (NR concentration 180 nM, RXRa partner concentration 90 nM)
# Outline: as §1
# [8] = test system: PPARg:RXRa 270nM:90nM, anti-RXR (NR concentration 270 nM, RXRa partner concentration 90 nM)
# Outline: as §1
# [9] = test system: PPARg:RXRa 30nM:10nM, anti-RXR (NR concentration 30 nM, RXRa partner concentration 10 nM)
# Outline: as §1
# [10] = test system: PPARg:RXRa 90nM:30nM, anti-RXR (NR concentration 90 nM, RXRa partner concentration 30 nM)
# Outline: as §1
Sequence,PBM binding z-score [1],PBM binding z-score [2],PBM binding z-score [3],PBM binding z-score [4],PBM binding z-score [5],PBM binding z-score [6],PBM binding z-score [7],PBM binding z-score [8],PBM binding z-score [9],PBM binding z-score [10]
CCTACTGGGCCACGGTCATTGATCAGTCAAAGCA,-0.282,-0.19,0.043,-0.408,-0.712,1.3,2.11,2.06,-0.0299,1.1
CAAACTAGGTTAAGGTCAAAGTCGGTTTGTGCCA,5.87,5.27,3.87,4.36,1.08,5.45,7.13,6.97,5.07,7.2
CTCGAAAGGTCGGTGGAGGTGAGTATACGGATAA,2.34,1.77,-0.129,1.41,-0.0636,2.82,0.577,1.22,0.0571,0.88
TCTGCTCGGTCAGTTGGTCAGCTAACGAGCTGCC,-0.211,-0.247,-0.549,-0.506,0.134,-0.00259,-1.22,0.38,0.881,0.52
ACAGACAGGTGAGTAAAGGTAACTCAGCTGGACG,0.171,0.4,-0.568,-0.0938,-0.506,0.95,1.25,1.64,0.681,1.27
TCTAGTTGATCAAAGGTCACACACTCGAAATGCG,5.64,5.85,3.84,5.63,1.9,5.8,7.89,7.86,7.94,8.62
CCTTACGGGTCACTGACAGTTTATAGCATTTGGA,5.44,4.17,0.494,3.4,-0.118,5.18,4.21,4.37,1.57,3.25
GCACACAGGTGAAACGCAGGTAACTCAGGGTGGC,0.021,0.302,-0.342,-0.349,-0.845,0.939,0.853,0.355,-0.481,-0.0562
ATATTTAGGTTACATCCGGGTCATTCAGGCTATG,2.65,4.19,2.61,3.21,1.94,4.28,4.37,4.16,2.28,3.35
TCTTGTAGATCAAAGGTTAGGAAAGCCGAAGCCT,1.26,1.45,-0.217,1.24,-0.196,4.06,7.63,7.57,7.89,9.05
TCTTGTAGATCAACAGGAGGTTAACAAAGATCGA,0.166,1.73,0.274,1.3,-0.158,1.69,0.373,1.39,2.62,1.92
TAGCCTAGGTCATCGGCCAGTATACCACGCGAAC,4.02,3.35,0.717,2.54,0.178,3.56,2.62,2.75,0.448,1.67
CTCGAAAGGTCGTGCTCAGGTGGGTATACCAAAC,5,3.41,0.337,3.41,0.396,4.5,2.17,3.18,0.828,1.96
ACTATTAGTTGAGACGATGGCAACCGATAGGTTG,-0.242,-0.267,0.0381,-0.527,0.0838,-0.263,0.598,-0.0569,0.0135,-0.0627
CCTACTGGGCCATCAGGTCATTAATATCAACGTT,1.02,0.82,1.3,1.37,-0.00307,2.46,2.9,3.3,0.96,3.01
ATTAGCAGGCCAAGTTTGGGTCACTCAAACAAAG,0.082,0.215,-0.128,0.803,-0.539,1.62,0.124,0.309,-0.279,0.138
CCTCGGAGGACAACAGGAGGTCTGAGCTGCCAGA,-0.506,-0.574,-0.845,-1.09,-1,-0.764,-0.138,-0.868,-1.36,-1.17
ATATATAGGTTAAGGGTCATTCAGGTTGGTTCGC,5.73,5.29,4.07,4.88,1.86,6.8,11.9,9.9,10.7,11.7
GCTGCTAGGTCAGGTGGGTCAGCTAACGGGTACG,1.62,1.2,-0.394,0.981,-0.0608,2.34,1.65,1.61,-0.279,0.851
GATACAGGGTCAGCTAGAGGCCAGGGTATGGAAA,4.42,2.81,-0.258,2.46,-0.476,4.43,3.61,3.44,0.426,2.14
GCTAGTTGGTCAGTAAAAGTTCACACACCGGTCG,0.899,2.22,4.58,1.73,0.297,1.95,0.79,1.98,0.387,1.5
ACTAGCAGGCCAAGTTTGGGTCAGTCAAACAAAG,0.028,-0.244,-0.318,-0.0247,-0.904,0.619,-0.396,-0.173,-0.835,-0.45
TCATATAGGTAATACAGGTGAGAGTCGGCATCTA,0.19,0.512,0.274,0.54,0.184,1.63,1.39,2.16,3.62,2.77
CGAGCTAGGTCATCCAGGACAGTGAATACATTGA,4.29,2.49,0.492,1.96,0.0673,3.54,2.6,2.25,0.528,1.35

Sequence,PBM binding z-score [1],PBM binding z-score [2],PBM binding z-score [3],PBM binding z-score [4],PBM binding z-score [5],PBM binding z-score [6],PBM binding z-score [7],PBM binding z-score [8],PBM binding z-score [9],PBM binding z-score [10]
AGAAGGAGGTTAAGATCAGGGAAACAGAATACAT,1.65,1.79,0.422,2.19,1.11,2.82,1.84,1.67,0.855,1.19
GCTGCTAGGTCAAATGATGGTCAGCTAAAGCTCG,4.42,3.62,0.405,2.44,0.557,3.87,2.82,3.57,0.844,2.69
GCATATAGGTAAGACAAGGTGAAAGTCCGATTGT,0.406,-0.0572,-0.498,-0.135,-0.674,1.06,0.917,0.84,0.112,0.746
CAGCCTAGGTCAGGGGCAGTATAGGAGGAACGTT,2.14,1.38,-0.331,1.27,-0.805,2.38,1.3,1.75,0.184,0.954
CGTCCAAGGTCAATGCTAGTTCAGTGAAAGCATT,7.07,4.94,1.4,3.86,0.707,4.84,3.72,4.27,1.01,2.95
GTACCAAGGCGAATAGGTCGTTGATGAGTAGGCG,-0.145,-0.392,-0.286,-0.382,-0.895,0.351,0.461,-0.0926,-0.512,-0.516
GCTCGGAGGACAAGGTCAGAGGTTTGTCCGTAGA,1.77,1.52,-0.501,1.28,-0.78,2.39,1.75,2.59,0.214,2.08
CCTATTAGTTGACCATAAGGGCAACCGAAGCTCG,1.08,0.988,0.64,0.736,0.554,0.977,0.556,0.931,-0.00379,1.03
ATATGTACGTTAAGGGTCATTCAGGTTGGTTCGC,4.5,4.13,2.57,4.2,1.31,4.74,4.87,6.38,4.9,6.21
ATCGAAAGGTCGTGATGTGAGTATACAGAAAGGC,4.54,3.48,0.378,3.08,0.626,4.67,3.21,3.2,1.34,2.34
TAGCCTAGGTCATGGGACAGTATACCACGCGAAC,5.01,3.4,0.47,3.01,0.331,4.29,3.92,3.74,1.14,2.55
CCGACTGGGGCAAAGGTTCCCATACTCAGTACGA,-0.153,-0.12,-0.431,-0.0438,-1.02,3,7.57,6.87,6.55,6.97
CCTACTGGGCCATCAGGTCATTGTTATCAACGTT,1.46,1.31,1.14,1.7,-0.00639,2.76,2.54,3.66,1.36,2.74
ATCGAAAGGTCGACGAGGTGAGGATACACCGTTT,4.5,3.36,0.0188,2.44,0.655,4.27,3.09,3.46,1.36,2.36
GCTCGCAGGACAAGGTCAGAGCTTTGTCCGTAGA,1.42,1.47,-0.546,1.08,-1.31,2.19,-0.311,0.692,-0.968,-0.0202
CCTACTGGGCCACAAAGGTCATTGATGCCGATAA,4.47,5.11,4.74,4.39,0.772,5.25,6.17,5.75,3.17,5.54
TCATATAGGTAAATGCTAGGTCAAAGTCCGATCT,1.83,3.8,5.26,2.45,0.769,2.57,1.76,2.81,3.96,3.47
CGTCAAAGTACAAGGTAACGTAACAGAAAGCAGC,0.052,-0.143,-0.279,0.0117,-0.288,0.136,0.969,0.307,0.31,0.0776
CAAACTAGGTCAAGAGGTCATAGTCCGCTTCCCG,6.79,6.06,5.4,4.74,1.48,6.55,9.82,8,6.96,8.16
CGTTACGGGTCACTGACAGGTTATAGCATTTGGA,5.82,4.13,0.216,3.8,-0.201,5.54,4.6,4.21,1.79,3.39
CGAACTAGGTCATCCAGGACTGTGAATACATTGA,4.52,2.4,0.426,2.06,0.107,4.84,7.64,6.38,4.23,5.82
ACAGACAGGTGATGAAGGTCACTCAGGCTATCAT,1.77,2.17,0.813,1.96,0.00655,2.75,1.62,1.8,0.565,1.21
TCGAGTAGTTTAGGGGCATTCAGAATGGCGTCGA,-0.0607,0.048,-0.581,0.829,-0.452,0.549,-0.393,0.237,0.631,0.559
CCAGACAGGTGAGACGGTAACTCAGCCTCGATTA,-0.078,-0.00881,0.268,-0.263,-0.377,0.144,0.367,0.232,-0.249,-0.285
